In all, about 52,000 compounds went through this assay and about 1,700 (3.3%) were called active. Rule as the data show it: active = survival mostly below about 52% (no sharp cut-off); inactive = mostly above about 56%. The entries come from a sample that favours actives as a whole.

For this test, the system named is Wild type. Put plainly: growth inhibition of S. aureus wild type versus tarO mutant, primary screen, teichoic acid synthesis inhibitors, RN4220, OD600 (AID 463173). Particulars: S. aureus RN4220 wild type/DeltatarO growth, OD600, 18 h, active compounds read low, screened at 18.75 µg/mL (by protocol).
For `CCOc1ccc(-c2c(C)nn3c(C)c(C(=O)Nc4cccc(Cl)c4C)cnc23)cc1OCC`, the survival is 67% (inactive).

Regarding `CCOC(=O)c1cnn(Cc2ccccc2)c1N`, the survival is 104% (inactive).

Consider `Cc1ccc(NC(=O)CCC(=O)N2Cc3ccccc3Oc3ncccc32)cc1`, for which the survival is 22% (inactive).

`O=C(Nc1noc2ccccc12)c1ccc(F)cc1`: the survival was 78% (inactive).

As to `Cc1ccccc1OCC(=O)OCc1cc(=O)n2ccsc2n1`, the survival is 82% (inactive).

Take `O=C(Nc1cccc(C(F)(F)F)c1)c1cc(-c2ccc(Cl)cc2)on1`: the survival was 83% (inactive).

Regarding `Cc1ccc(N2CCN(S(=O)(=O)c3ccc(-n4cnnn4)cc3)CC2)c(C)c1`, the survival is 97% (inactive).

Regarding `Cc1ccc(C(C)C)c(OCC(=O)Nc2ccc(C(=O)OC3CCCCC3)cc2)c1`, the survival is 6% (active).

On to `CC(=O)N1c2ccccc2N(C)C(=O)C1(C)C`, for which the survival was 105% (inactive).

Regarding `CC(=O)Nc1ccc(OCC(O)CN2CCN(c3ccc(C)c(Cl)c3)CC2)cc1` (stereo unspecified), the survival was 98% (inactive).

As for `Cc1cccc(CN2C(=O)CC(c3ccc(Cl)cc3)c3c(C)nn(-c4nc(C)cc(C)n4)c32)c1` (stereo unspecified), the survival is 76% (inactive).

`CCCCOC(=O)CSc1nnc(-c2ccc(C)cc2)o1`: the survival was 8% (active).

For the compound `COC(=O)c1ccc([C@H]2Nc3ccc(S(=O)(=O)Nc4ccc(F)cc4)cc3[C@H]3C=CC[C@H]32)cc1`, the survival is 69% (inactive).

On to `Cc1ccc2c(=O)c(C(=O)c3cccc(Cl)c3)cn(CC(=O)NC3CCCCC3)c2n1`, for which the survival is 126% (inactive).

For `CCCN1C(=O)c2[nH]nc(-c3ccccc3O)c2C1c1cccc(OCc2ccccc2)c1` (stereo unspecified), the survival was 42% (inactive).

Regarding `CCc1ccc(OCC(=O)Nc2ccc(Cl)c(-c3nc4cc(C)cc(C)c4o3)c2)cc1`, the survival was 51% (inactive).

As to `COc1cc(C)ccc1OCCSc1nc(-c2cccc(C)c2)nc2cc(=O)[nH]n12`, the survival was 88% (inactive).

On to `Cc1ccc(NC(=O)Cn2c(=O)n(CCCCC(=O)NCc3ccccc3Cl)c(=O)c3ccccc32)cc1C`, for which the survival was 74% (inactive).

For `Cc1ccccc1NS(=O)(=O)c1ccc2[nH]cc(C(=O)NC3CCCCC3)c(=O)c2c1`, the survival was 80% (inactive).

Take `COc1ccc(C(=O)c2cnc3ccc(C)cc3c2S(=O)(=O)c2ccccc2)cc1`: the survival was 79% (inactive).

Take `CCCCC(=O)Nc1ccc(OCc2cc(=O)n3c(C)csc3n2)cc1`: the survival was 87% (inactive).

As to `Cc1cccc(-c2noc(CN(C(=O)c3ccc(C)c(C)c3)C(C)C)n2)c1`, the survival is 0% (active).

`Cc1cccc(C(=O)NCC(c2ccc3c(c2)OCO3)N2CCN(c3ccccc3F)CC2)c1` (stereo unspecified): the survival was 70% (inactive).

On to `O=C(Nc1ccccc1Cl)c1sc2cccc(Cl)c2c1Cl`, for which the survival is 72% (inactive).

In the case of `CC(C)c1ccc2oc(-c3cc(NC(=O)c4cccs4)ccc3Cl)nc2c1`, the survival was 7% (active).

In the case of `O=C(CSc1n[nH]c(-c2ccccc2Cl)n1)NCc1ccc(F)cc1`, the survival was -6% (active).

Regarding `CCOC(=O)c1c(S(=O)(=O)NCC(=O)Nc2cccc(SC)c2)c(C)n(C)c1C`, the survival is 70% (inactive).

Consider `O=C(NCc1ccccc1Cl)C1CCCN(c2ncnc3onc(-c4ccc(F)cc4)c23)C1` (stereo unspecified), for which the survival is 65% (inactive).

As to `Cc1nn(CCC(=O)Nc2cccc(C#N)c2)c(C)c1S(=O)(=O)N1CCC(C)CC1`, the survival is 69% (inactive).

Turning to `CCn1cc(/C=C(\NC(=O)c2ccccc2Cl)C(=O)NCCCn2ccnc2)c2ccccc21`, the survival was 121% (inactive).

In the case of `COc1ccc(NC(=O)C(C)N2Cc3ccccc3C2=O)cc1OC` (stereo unspecified), the survival is 75% (inactive).

For the compound `Cc1ccccc1C(=O)Nc1sc2c(c1C(=O)N1CCC(C)CC1)CCC(C)C2` (stereo unspecified), the survival is 0% (active).

Consider `Cc1cccc(Cn2c(-c3cccc(Br)c3)nc3ccccc32)c1`, for which the survival was 124% (inactive).

With `Cc1ccc(-c2nc(CN(C)C)cc(CN(C)C)c2O)cc1`, the survival is 121% (inactive).

Consider `C=Cc1ccc(Cn2c(C(=O)O)c(CNCc3cc(Br)ccc3OC)c3ccc(C)cc32)cc1`, for which the survival is 99% (inactive).

With `CC(C)OCCCn1c(=O)c2ccccc2n2c(-c3cc(Cl)ccc3O)nnc12`, the survival was 94% (inactive).

As to `Cc1ccc(-c2nn3c(-c4ccccc4)nnc3c3ccccc23)cc1`, the survival is 76% (inactive).

Turning to `CCCOC(=O)c1ccc(Nc2c(C(=O)OCC)cnc3c(C)cc(Cl)cc23)cc1`, the survival is 4% (active).

In the case of `CCOc1c(CC2C(=O)Nc3ccc(Br)cc32)cccc1OC` (stereo unspecified), the survival was 99% (inactive).

As to `O=C(COCc1cc(-c2ccco2)on1)Nc1cccc(O)c1`, the survival was 73% (inactive).

As for `COc1ccc(NCc2nnc3n2CCCCC3)c(OC)c1`, the survival is 73% (inactive).

Consider `Cc1ccc(Cl)cc1N1CCN(C(=O)c2cc3c(=O)oc4ccccc4c3s2)CC1`, for which the survival is 71% (inactive).

`CCOc1ccc(N2CC(c3nc4ccccc4n3CCOc3ccc(CC)cc3)CC2=O)cc1` (stereo unspecified): the survival was 79% (inactive).

In the case of `COc1cccc(-c2cc(C(F)(F)F)nc(NCCc3ccccc3)n2)c1`, the survival is -7% (active).

For the compound `COC(=O)c1c(NC(=O)CCCOc2cccc(C)c2)sc2c1CCC2`, the survival is 12% (active).

Regarding `O=S(=O)(Nc1ccc(O)c(Sc2nc3ccccc3s2)c1)c1cc(Cl)ccc1Cl`, the survival is 0% (active).

For the compound `Cc1ccc(C2C=C(c3ccc(Cl)cc3)Nc3nc(NS(=O)(=O)c4ccccc4)nn32)cc1` (stereo unspecified), the survival was 75% (inactive).

Regarding `Oc1ccc(Br)cc1C1CC(c2ccccc2)=NC(c2ccco2)N1` (stereo unspecified), the survival is 1% (active).

As for `COCCn1c(C)cc(O)c(C(c2ccccc2)N2CCN(CCO)CC2)c1=O` (stereo unspecified), the survival was 0% (active).

Consider `CCOC(=O)C1CCN(c2cc(C)c(C#N)c3nc4ccccc4n23)CC1`, for which the survival is 99% (inactive).

Turning to `CCN(C(=O)Cn1c(=O)oc2cc(Cl)ccc21)c1cccc(C(F)(F)F)c1`, the survival was 83% (inactive).

Regarding `COc1ccc(NC(=O)N(C(C)C)C2CCN(C(C)=O)CC2)c(OC)c1`, the survival was -4% (active).

`COc1cccc(CNC(=O)Cn2c(=O)nc(-c3ccccc3F)c3cc(Cl)ccc32)c1`: the survival was 82% (inactive).

On to `CCN1C(=O)c2ccccc2S(=O)(=O)c2ccc(C(=O)NCc3ccc(OC)cc3)cc21`, for which the survival was 97% (inactive).

For the compound `COc1ccc(Cl)cc1NC(=O)c1c(NCc2ccc(C)o2)sc2c1CCCCC2`, the survival is 80% (inactive).

In the case of `CCN(C(=O)c1cc2c(Cl)nc3ccccc3c2s1)c1cccc(Cl)c1`, the survival was 76% (inactive).

In the case of `COc1ccc(NC(=O)Cn2c(=O)n(Cc3nc(C)no3)c(=O)c3cc4c(cc32)OCO4)cc1OC`, the survival was 70% (inactive).

Take `CC(C)C(=O)Nc1nnc(SCc2cc(=O)n3ccccc3n2)s1`: the survival was 117% (inactive).

As to `COc1ccccc1NC(=O)C1=C(C)Nc2c(C(=O)Nc3ccc(C)cc3)cnn2C1c1cccc(OC)c1OC` (stereo unspecified), the survival was 14% (active).

As to `CCc1ccc(C(=O)c2cn(CC(=O)Nc3cc(OC)ccc3OC)c3nc(C)ccc3c2=O)cc1`, the survival was 124% (inactive).

As for `CCc1ccc(NC(=O)Cn2c(=O)n(CCCC(=O)NCc3ccccc3Cl)c(=O)c3ccccc32)cc1`, the survival was 136% (inactive).

Turning to `CCN(c1ccccc1C)S(=O)(=O)c1nnc(NC(=O)c2ccc(OC)c(OC)c2)s1`, the survival is 42% (inactive).

On to `COc1ccc(-c2nc(CCNC(=O)Cc3ccc(F)cc3)cs2)cc1`, for which the survival was 134% (inactive).

As for `O=C(Nc1ccc(N2CCC(N3CCCCC3)CC2)c(C(=O)O)c1)c1ccc(Br)cc1`, the survival was 75% (inactive).

Turning to `CCc1ccc(OCC(=O)Nc2ccc3c(c2)c2ccccc2n3CC)cc1`, the survival was 69% (inactive).

`Cc1ccc(-n2c(SCc3ccccc3F)nc3[nH]ncc3c2=O)cc1C`: the survival was 80% (inactive).

As to `CCOc1ccc(C(=O)NCCc2sc(-c3ccc(OC)c(OC)c3)nc2C)cc1`, the survival was 129% (inactive).

Take `CCOC(=O)c1noc2ncnc(N3CCN(c4cccc(Cl)c4)CC3)c12`: the survival was 75% (inactive).

As for `CCOC(=O)N1CCc2c(sc3c2c(=O)n(-c2ccc(Cl)cc2)c(=O)n3Cc2cccc(OC)c2)C1`, the survival is 120% (inactive).

Regarding `CN(C)S(=O)(=O)c1ccc(S(=O)(=O)N2CCC(c3nc4c(nnn4Cc4cccc(F)c4)c(=O)[nH]3)CC2)cc1`, the survival was 113% (inactive).

For the compound `Cn1c(=O)c(=O)n(C)c2cc(NS(=O)(=O)c3ccc(Br)cc3)c(Cl)cc21`, the survival was 65% (inactive).

Take `Cc1ccc(CNC(=O)c2c(Nc3ccccc3C)sc(C(=O)c3ccc(F)cc3)c2N)cc1`: the survival is -3% (active).

For the compound `CCCCN(C)C(=O)C1CCC(Cn2c(=O)[nH]c3ccsc3c2=O)CC1` (stereo unspecified), the survival is -2% (active).

With `CCc1ccc(S(=O)(=O)Nc2cc3c(cc2N2CCOCC2)n(C)c(=O)c(=O)n3C)cc1`, the survival was 1% (active).

`Cc1ccc2nc(-c3ccc(Cl)c(NC(=O)c4ccc(Br)o4)c3)oc2c1`: the survival is 69% (inactive).

As for `Cn1c(=O)n(-c2cccc(Cl)c2)c(=O)c2sc3ccccc3c21`, the survival was 71% (inactive).

In the case of `COc1ccccc1N1CCN(S(=O)(=O)c2ccc(-c3ccno3)cc2OC)CC1`, the survival is 82% (inactive).

`CCC1=Nc2cc(C(=O)NCCN(CC)CC)ccc2Sc2ccccc21`: the survival is 93% (inactive).

As for `CCOc1ccc(Nc2c(S(=O)(=O)c3ccccc3)cnc3ccccc23)cc1`, the survival was 38% (inactive).

Consider `O=C(Nc1c(C(=O)Nc2ccc(F)cc2)oc2ccccc12)c1ccccc1F`, for which the survival was 30% (inactive).

In the case of `O=C(CSc1nccn1Cc1ccc(F)cc1)NC1CCCC1`, the survival is 68% (inactive).

Turning to `Cc1ccc(OC(=O)CSc2nnc(CNC(=O)c3ccccc3)o2)cc1`, the survival is 87% (inactive).

Consider `Cc1ccc(-c2nnc(Nc3ccc(Br)cc3)c3ccccc23)cc1S(=O)(=O)N1CCCCC1`, for which the survival is 89% (inactive).

For the compound `Cc1ccccc1NC(=O)Cn1c(SCC(=O)Nc2ccc(F)cc2)nc2ccccc21`, the survival was 76% (inactive).

Take `CC(C)c1ccc(OC(=O)c2cc(-c3ccccc3)on2)cc1`: the survival is 106% (inactive).

Regarding `CCOC(=O)c1sc2ncn(CC(=O)Nc3ccc(N(C)C)cc3)c(=O)c2c1C`, the survival was 89% (inactive).

With `O=C(NCc1ccccc1)c1ccc2c(c1)N(Cc1cccc(Cl)c1)C(=O)c1ccccc1S2(=O)=O`, the survival is 74% (inactive).

For `CCOc1ccc(S(=O)(=O)NCCc2sc(-c3ccc(C)cc3)nc2C)cc1`, the survival is 73% (inactive).

Turning to `CCN(C(=O)CCc1nc(-c2ccc(C)cc2)no1)c1cccc(Cl)c1`, the survival is -1% (active).

Take `Cc1ccccc1Cn1c(COc2ccc(Cl)cc2)nc2ccccc21`: the survival was 130% (inactive).

With `O=C(Cn1nc(-c2nccc3ccccc23)oc1=O)N1CCCc2ccccc21`, the survival is 103% (inactive).

Consider `CC1CCCN(c2nc3c(-c4ccc(Cl)cc4)nnn3c3ccccc23)C1` (stereo unspecified), for which the survival was 83% (inactive).

As to `O=C(c1cc(-c2cccc(Cl)c2)on1)N1CCCCC1`, the survival was 66% (inactive).

Take `Cc1nc2nc(SCC(=O)NCc3ccccc3)nn2c(C)c1Cc1ccccc1Cl`: the survival is 128% (inactive).

Turning to `Cc1c(Cl)cccc1-n1c(SCC(=O)NCc2ccccc2)nc2n[nH]c(C)c2c1=N`, the survival is 134% (inactive).

Regarding `COc1ccc(CC(=O)Nc2c(C(=O)N3CCN(c4ccccc4)CC3)oc3ccccc23)cc1OC`, the survival was 76% (inactive).

The record behind these values is PubChem BioAssay AID463173 (ICCB-Longwood Screening Facility, Harvard Medical School, 2010).
